The values below come from PubChem BioAssay AID652115 (Broad Institute, 2013).

Out of some 330,000 compounds screened, about 3,800 (1.2%) were called active. Many of the other results were omitted from the sample, so actives are more common in it than they were. Values without a mark were called inactive. Rule as the data show it: active = inhibition above about 15%; inconclusive = no clear call, values can overlap the other calls; inactive = below that.

Sequence of NAD-dependent protein deacylase sirtuin-5, mitochondrial (Homo sapiens) (Q9NXA8 whole entry, looked up): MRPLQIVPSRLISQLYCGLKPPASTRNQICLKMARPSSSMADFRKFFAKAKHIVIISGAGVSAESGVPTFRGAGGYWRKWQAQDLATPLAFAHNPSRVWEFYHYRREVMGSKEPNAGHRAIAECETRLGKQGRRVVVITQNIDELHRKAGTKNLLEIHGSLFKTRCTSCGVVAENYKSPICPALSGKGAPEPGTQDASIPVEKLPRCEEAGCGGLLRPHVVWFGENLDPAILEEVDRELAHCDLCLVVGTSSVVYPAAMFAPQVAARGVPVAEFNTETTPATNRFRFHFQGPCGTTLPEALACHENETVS

The experiment addresses NAD-dependent protein deacylase sirtuin-5, mitochondrial (Homo sapiens) (UniProt Q9NXA8). Kind of experiment: blockers of sirtuin-5 deacylase activity – biochemical, fluorescence imaging, single point, set 5, primary screen (AID 652115). To be noted: Purified SirT5, succinyl-peptide AMC, trypsin-coupled fluorescence; at 15 µM; hits give high values.
In general, inhibition refers to the change of the read-out against control, counted positive when it falls. Take `CCC(=O)N1CC(=O)N2[C@@H](CO)[C@@H](c3ccc(C#CC4CCCC4)cc3)[C@@H]2C1`: the inhibition was -0.876%.
Take `COc1ccc(/C=C2\SC(=S)N(CC(=O)NNC(=O)c3ccncc3)C2=O)cc1`: the inhibition was 36.3% (active).
The same measure for `COc1cccc(OCC(=O)Nc2ccccc2C(N)=O)c1`: 29.5% (active); for `COCC(=O)N1CC2(C1)[C@@H](c1ccc(-c3cccc(F)c3)cc1)[C@@H](CO)N2C(=O)COC`: -1.31%; for `Cc1noc(C)c1NC(=O)N(C)C[C@H]1OCCCC[C@@H](C)Oc2ccc(NC(=O)NC(C)C)cc2C(=O)N([C@@H](C)CO)C[C@H]1C`: 1.72%.
In the case of `CO[C@@H]1CN(C)C(=O)c2cc(NS(=O)(=O)c3cccc(F)c3)ccc2OC[C@@H](C)NC[C@@H]1C`, the inhibition was -3.7%.
Take `O=C(C[C@H]1CC[C@H](NS(=O)(=O)c2ccccc2)[C@H](CO)O1)NCc1ccncn1`: the inhibition is 6.51%.
As for `COCCCNC(=S)N(Cc1ccccc1)Cc1ccc(F)cc1`, the inhibition is 15.1% (active).
The figure for `O=C(NCC[C@@H]1CC[C@@H](NS(=O)(=O)c2cccc(F)c2)[C@H](CO)O1)C1CC1` is -0.786%; for `C[C@H]1CN([C@@H](C)CO)C(=O)c2cc(C#CC3CCCCC3)cnc2O[C@H]1CN(C)S(=O)(=O)c1ccccc1` it is 13.2%.
The same measure for `CN1C(=O)c2cc(NC(=O)c3cccc(F)c3)ccc2OC[C@H]2O[C@@H](CC(=O)NCc3ccccc3Cl)CC[C@@H]21`: 6.51%; for `COc1ccc(C[C@@H]2CCc3cnnn3COC[C@H](c3ccccc3)NC2=O)cc1`: 2.11%.
`CCCN1[C@@H]2c3ccc(C4=CCCC4)c(=O)n3C[C@@H]2[C@@H](CO)[C@@H]1C(=O)NCc1ccccn1`: the inhibition was -0.978%.
The same measure for `Nc1ccccc1-c1cn(CC(=O)Nc2ccon2)nn1`: -0.431%.
The same measure for `C[C@@H](NC(=O)C[C@H]1C[C@H]2c3cc(NC(=O)Nc4ccccc4F)ccc3O[C@H]2[C@@H](CO)O1)c1ccccc1`: 2.15%; for `O=S(=O)(c1ccc(F)cc1)N1CC[C@@H]2[C@@H](CO)Nc3ccc(-c4ccccc4F)cc3[C@@H]21`: 7.3%; for `O=C(NCCc1ccc(F)cc1)c1ccc2nccnc2c1`: 16% (active).
With `COc1ccccc1OCC(=O)O/N=C(\N)c1ccccn1`, the inhibition is 0.993%.
For `COc1ccc2c3c([nH]c2c1)[C@H](CO)N(C(=O)c1ccncc1)CC31CCN(C(=O)c2ccncc2)CC1`, the inhibition is 12.6%.
The same measure for `C[C@H]1CN([C@@H](C)CO)C(=O)Cc2cc(NC(=O)Cn3cnnn3)ccc2O[C@H]1CN(C)Cc1ccc(C(=O)O)cc1`: 18% (active); for `Cc1cc(/C=N/Nc2ccc([N+](=O)[O-])cn2)c(C)n1-c1cccc(C(=O)O)c1`: 17.7% (active); for `CO[C@@H]1CN(C)C(=O)c2cc(NC(=O)CC(F)(F)F)ccc2OC[C@H](C)N(S(=O)(=O)c2cn(C)cn2)C[C@H]1C`: 1.11%.
`N#CCc1c(C#N)c(N)nc(N2CCCC2)c1C#N`: the inhibition is 26.2% (active).
With `C[C@H]1CN([C@@H](C)CO)S(=O)(=O)c2ccc(C3=CCCC3)cc2O[C@H]1CN(C)C(=O)Nc1ccc2c(c1)OCO2`, the inhibition is 16.2% (active).
The same measure for `COCCCNC(=O)[C@@]1(C)c2ccccc2C(=O)N(Cc2ccc(OC(F)(F)F)cc2)[C@H]1c1ccc(CO)cc1`: 0.166%; for `COc1cccc(-c2ccc([C@H]3[C@H]4CN(C(=O)NC(C)C)CC(=O)N4[C@H]3CO)cc2)c1`: 1.38%; for `O=C(C[C@H]1CC[C@H]2[C@@H](COC[C@@H](O)CN2C(=O)c2ccc3c(c2)OCO3)O1)NC1Cc2ccccc2C1`: -1.48%.
Regarding `COc1ccc(-c2nc(N)ncc2-c2ccc(Cl)cc2)c(O)c1`, the inhibition was -4.03%.
The same measure for `C[C@@H]1CN([C@H](C)CO)C(=O)c2c(c3ccccc3n2C)-c2ccccc2CO[C@H]1CN(C)Cc1ccc(F)cc1`: 8.7%; for `Cc1ccccc1C(=O)OC1OC(=O)C(Cl)=C1Nc1ccccc1` (stereo not drawn): -2.37%; for `OC[C@@H]1CN(Cc2cccs2)C[C@H](n2cnc3c(NC4CCCC4)ncnc32)O1`: 5.79%.
The figure for `C[C@@H]1CN([C@@H](C)CO)S(=O)(=O)c2ccc(C#CCC3CCCC3)cc2O[C@@H]1CN(C)C` is 2.36%.
The figure for `CCNC(=O)C[C@@H]1CC[C@@H]2[C@@H](COc3ccc(NC(C)=O)cc3C(=O)N2C)O1` is 1.4%; for `CC1c2nc3ccccc3n2C(CC(=O)NCCCN2CCOCC2)C(=O)N1Cc1ccccc1` (stereo not drawn) it is 112% (active).
On to `CCCC(=O)N1CC2(C1)CN(C(=O)Nc1cccc(F)c1)[C@@H](CO)c1c2c2ccc(OC)cc2n1C`, for which the inhibition was 7.29%.
In the case of `C[C@H](CO)N1C[C@H](C)[C@@H](CN(C)C(=O)Nc2ccnc(N3CCOCC3)c2)OCc2ccccc2-c2c(n(C)c3ccccc23)C1=O`, the inhibition is -5.68%.
As to `CO[C@H]1CN(C)C(=O)c2ccc(NC(=O)Nc3ccc(Cl)cc3)cc2OC[C@H](C)N(C(=O)Nc2c(C)noc2C)C[C@@H]1C`, the inhibition was -0.008%.
The figure for `CCS(=O)(=O)Nc1ccc2c(c1)C(=O)N(C)[C@H]1CC[C@@H](CC(=O)Nc3ccccc3)O[C@H]1CO2` is 2.87%; for `C[C@@H]1CN([C@H](C)CO)C(=O)c2cc(NS(=O)(=O)c3cccs3)ccc2O[C@@H]1CN(C)Cc1ccc(C(F)(F)F)cc1` it is 2.33%.
As to `CO[C@H]1CC[C@H]2CCOc3c(C#N)cccc3C(=O)N(C)CC3(CCCCC3)CC(=O)N(C)C[C@@H]1O2`, the inhibition was -0.489%.
The same measure for `CO[C@@H]1CN(C)C(=O)c2cc(NC(=O)C3CCC3)ccc2OC[C@H](C)N(Cc2nccs2)C[C@H]1C`: -1.69%.
With `Cc1ccccc1C(=O)NCCN=C1NS(=O)(=O)c2ccccc21`, the inhibition was 1.57%.
The figure for `COCC(=O)Nc1ccc2c(c1)[C@H]1C[C@H](CC(=O)NCc3ccc(OC)cc3)O[C@@H](CO)[C@H]1O2` is -0.814%.
The same measure for `C[C@H]1CN([C@@H](C)CO)C(=O)c2ccccc2-c2ccccc2CO[C@H]1CN(C)C(=O)Nc1ccc(-c2ccccc2)cc1`: 16.8% (active); for `Cc1ccc(S(=O)(=O)Nc2ccc3c(c2)C(=O)N([C@H](C)CO)C[C@H](C)[C@H](CN(C)S(=O)(=O)c2ccc(F)cc2)OCCCC[C@@H](C)O3)cc1`: 4.66%.
The figure for `C=CCC[C@H](Cc1ccc(F)cc1)C(=O)OC[C@H](C)NC(=O)[C@H](CC=C)CC(=O)N(CCO)Cc1ccccc1` is 16.9% (active); for `C[C@H](CO)N1C[C@H](C)[C@H](CN(C)CC2CC2)Oc2cc(-c3ccc(F)cc3)ccc2S1(=O)=O` it is -4.28%; for `CCCN1C[C@@H](C)[C@@H](OC)CN(C)C(=O)c2cc(NC(=O)NC3CCCCC3)ccc2OC[C@H]1C` it is 0.947%.
Consider `O=C1NC(c2ccncc2)Nc2sc3c(c21)CCCC3` (stereo not drawn), for which the inhibition was 15.5% (active).
The same measure for `COc1cc(OC)c(S(=O)(=O)Nc2ccccc2C(=O)O)cc1S(=O)(=O)Nc1ccccc1C(=O)O`: 0.719%.
The same measure for `CN(C)C(=O)C[C@H]1C=C[C@@H](NC(=O)C2CCC2)[C@@H](CO)O1`: -0.42%.
With `C[C@H]1CN([C@@H](C)CO)C(=O)c2cc(-c3cccnc3)cnc2O[C@@H]1CN(C)C(=O)C1CC1`, the inhibition was -5.02%.
The figure for `COCCN1C(=O)N[C@@H](c2ccccc2)C(C(=O)OC)=C1C` is -1.66%; for `C=C(C)COc1ccc(-c2nc(N)ncc2-c2ccccc2OC)c(O)c1` it is -0.166%.
Take `COCC(=O)N[C@@H]1C[C@@H]2O[C@@H](CO)CC[C@@H]2O[C@@H]1CCc1ccc(-c2ccccc2)cc1`: the inhibition was -3.27%.
The same measure for `CC(C)NC(=O)N(C)C[C@H]1Oc2ncc(-c3ccc(C(=O)N(C)C)cc3)cc2C(=O)N([C@H](C)CO)C[C@H]1C`: -4.27%; for `CCCNC(=O)N1CC(=O)N2[C@H](CO)[C@@H](c3ccc(-c4ccc(F)cc4)cc3)[C@H]2C1`: 4.11%.
`Cc1cccc(S(=O)(=O)N2C[C@@H]3[C@H](c4ccccc42)[C@@H](CO)N3C(=O)c2ccccc2)c1`: the inhibition was 2.62%.
The figure for `Cc1sc(NC(=O)c2ccc3ncsc3c2)c(C(N)=O)c1C` is -6.86%; for `CN(C)C(=O)c1cccc(-c2ccc3n(c2=O)C[C@H]2N[C@@H]3[C@@H](C(=O)NC3CCC3)[C@@H]2CO)c1` it is -48.3%; for `O=C(C=CC(=O)Nc1ccc(F)cc1F)Nc1ccc(F)cc1F` it is 2.61%.
The same measure for `Cc1ccc(S(=O)(=O)N[C@H]2CC[C@@H](CC(=O)N3CCc4ccccc4C3)O[C@H]2CO)cc1`: -2.83%.
As for `C[C@@H]1CN([C@@H](C)CO)C(=O)c2c(c3ccccc3n2C)-c2ccccc2CO[C@@H]1CN(C)S(=O)(=O)c1ccc(F)cc1`, the inhibition was 3.02%.
In the case of `COCOCCn1cc(CN2CCS(=O)(=O)N(Cc3ccc(-c4ccccc4)cc3)C(CC(C)C)C2=O)nn1` (stereo not drawn), the inhibition is -0.714%.
The same measure for `COc1cccc(CNc2nc(NCc3cccs3)nc3ccsc23)c1`: -1.12%; for `O=C(C[C@@H]1C[C@@H]2c3cc(NS(=O)(=O)c4ccc(F)cc4)ccc3O[C@@H]2[C@H](CO)O1)NCc1cc(F)ccc1F`: -3.29%.
The figure for `C[C@@H]1CCCCO[C@@H](CN(C)Cc2ccc(Cl)c(Cl)c2)[C@H](C)CN([C@@H](C)CO)C(=O)c2cc(NS(C)(=O)=O)ccc2O1` is 11.8%.
In the case of `C[C@@H](NC(=O)C[C@H]1C[C@@H]2c3cc(NC(=O)Nc4ccccc4F)ccc3O[C@@H]2[C@H](CO)O1)c1ccccc1`, the inhibition was 1.89%.
The same measure for `CC(C)CC#Cc1ccc2c(c1)O[C@H](CN(C)C(=O)CC1CC1)[C@@H](C)CN([C@@H](C)CO)S2(=O)=O`: 31.5% (active); for `C[C@@H]1CCCCO[C@H](CN(C)S(=O)(=O)c2ccc(F)cc2)[C@H](C)CN([C@@H](C)CO)C(=O)c2cc(NS(=O)(=O)c3ccccc3)ccc2O1`: 4.58%; for `O=C(NCCc1ccc(F)cc1)c1n[nH]c2ccccc12`: 9.38%.
Take `COc1ccccc1OCc1nnc(SCC(N)=O)n1-c1ccccc1`: the inhibition is -0.045%.
Consider `C=CC1=C(C(=O)O)N2C(=O)[C@@H](NC(=O)/C(=N/OCC(=O)O)c3csc(N)n3)[C@H]2SC1`, for which the inhibition was 30.9% (active).
The figure for `NC(=O)c1ccc(Nc2ccc3c(c2)CCC3)c([N+](=O)[O-])c1` is 28.4% (active); for `C[C@H]1CN([C@@H](C)CO)C(=O)Cc2cc(NC(=O)Cn3cnnn3)ccc2O[C@@H]1CN(C)Cc1ccc(-c2ccccc2)cc1` it is 4.01%.
The same measure for `COc1ccc(CNC(=O)COC(=O)c2ccc(C)c(S(=O)(=O)N3CCOCC3)c2)cc1OC`: -1.07%; for `Cc1cccnc1NC(=O)Cn1c(=O)oc2ccccc21`: -0.084%.
`C[C@@H]1CN([C@@H](C)CO)S(=O)(=O)c2ccc(C3=CCCC3)cc2O[C@@H]1CN(C)Cc1ccncc1`: the inhibition is 0.906%.
The same measure for `CCCNC(=O)Nc1ccc2c(c1)OC[C@H](C)N(C(=O)C1CCC1)C[C@H](C)[C@@H](OC)CN(C)C2=O`: -2.08%; for `O=C(Cc1ccncc1)N[C@@H]1CC[C@H](CCn2cc(-c3ccccc3F)nn2)O[C@H]1CO`: 1.05%; for `COCC(=O)N1[C@H](CO)[C@@H](c2ccccc2)C12CN(Cc1cc(F)ccc1F)C2`: 19% (active).
For the compound `CCOC(=O)C(C)Oc1cccc2c(=O)n(CC(=O)NCCc3ccc(OC)c(OC)c3)ccc12` (stereo not drawn), the inhibition was -3.89%.
The figure for `COc1ccc2c3c([nH]c2c1)[C@H](CO)N(C(=O)c1ccccc1)CC31CN(C(=O)Nc2cccc(F)c2)C1` is 1.05%; for `COc1ccc(S(=O)(=O)N(C)C[C@@H]2OCCCC[C@H](C)Oc3ccc(NC(=O)NC(C)C)cc3C(=O)N([C@@H](C)CO)C[C@@H]2C)cc1` it is 0.637%; for `COc1ccc2c3c([nH]c2c1)[C@@H](CO)N(Cc1cccc(F)c1)CC31CN(CC2CC2)C1` it is 3.68%.
In the case of `O=c1ccnc(Nc2ccc(Cl)cc2)[nH]1`, the inhibition is -3.58%.
Consider `C[C@H](CO)N1C[C@H](C)[C@H](CN(C)CC2CCCCC2)OCCCC[C@H](C)Oc2ccc(NC(=O)c3ccncc3)cc2C1=O`, for which the inhibition is 2.1%.
Turning to `CO[C@@H]1CN(C)C(=O)c2cc(NS(C)(=O)=O)ccc2OC[C@H](C)N(C(=O)C2CC2)C[C@@H]1C`, the inhibition was 1.74%.
